SUMO Mot1 rescue: yeast Mot1-301 growth rescue at high temperature, primary screen, SUMOylation pathway inhibitor project, S. cerevisiae, ATP luminescence, 38.5C; AID 2716, 2010; 320,000 compounds, 1% hits; S. cerevisiae Mot1-301 growth rescue; percent above DMSO median, 100 means doubled; growth rescue, % at 18.8 µM;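 active = every valid replicate shows activation above 250% relative to neutral control wells; inactive = the rest, any valid replicate at or below 250%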;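 note: OY570 slx delta 5 strain wells were the positive control but not used for scaling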
AI-2 QS mod: Vibrio harveyi AI-2 quorum sensing modulators, primary screen, JMH597 strain, luminescence/OD600 ratio. Vibrio harveyi JMH597 AI-2 luminescence/OD600 ratio, 9 h; stronger effect = lower value; strain lacks LuxN and CqsS sensors; 0 = neutral-control median. activity change, % at 7.5 µM. 300,000 compounds, 0.4% hits; in the data active = activity change below about -75%, passing the limit was not always enough; inconclusive = no clear call, values can overlap the other calls;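 note: luminescence divided by OD600 gain over 9 h not by final OD600 alone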
ATG4B inh: ATG4B protease inhibitors, primary screen, biochemical, fluorescence, uHTS; Cysteine protease ATG4B (Homo sapiens), Q9Y4P1; ATG4B cleavage of LC3-PLA2, NBD-HPC fluorescence, 1 h; inhibition, % at 8.33 µM; 340,000 compounds, 0.51% hits; AID 504462, 2011; in the data active = inhibition above about 40%
Target sequence (Q9Y4P1 whole entry, looked up): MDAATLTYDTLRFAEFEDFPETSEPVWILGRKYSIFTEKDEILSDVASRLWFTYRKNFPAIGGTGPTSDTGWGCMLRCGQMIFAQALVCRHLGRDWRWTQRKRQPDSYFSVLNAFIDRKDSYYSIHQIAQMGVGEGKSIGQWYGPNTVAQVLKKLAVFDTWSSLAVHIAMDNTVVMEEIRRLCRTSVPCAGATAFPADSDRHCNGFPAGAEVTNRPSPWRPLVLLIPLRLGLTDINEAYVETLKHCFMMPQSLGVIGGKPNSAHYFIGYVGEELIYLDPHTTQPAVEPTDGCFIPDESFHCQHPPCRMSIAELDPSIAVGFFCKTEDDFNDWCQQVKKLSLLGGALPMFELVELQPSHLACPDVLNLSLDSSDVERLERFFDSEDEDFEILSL
Efflux pump mplx: inhibitors of Candida efflux pumps in yeast, primary screen, S. cerevisiae, Nile Red, multiplex | inhibition, % at 10 µM | AID 485275, 2010 | 330,000 compounds, 0.44% hits | S. cerevisiae Candida pump triplex;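 active = plate passing quality check with inhibition over a set limit, or well fluorescence over plate mean plus 4 SD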;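 note: Nile Red retained in pooled yeast measured as flow cytometry median fluorescence; 0% = buffer negative control and 100% = Enniatin B positive control; higher means more Nile Red kept so more efflux inhibition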
V-ATPase pH: regulators of yeast V-ATPase proton pumping, primary screen, pHLuorin cytosolic pH fluorescence; S. cerevisiae; response, % at 10 µM; AID 504577, 2011; 350,000 compounds, 0.37% hits; in the data active = response mostly above about 7.3%, no sharp cut-off; inactive = mostly below about 5.4%; note: actives read high
JMH597 growth rt: Vibrio harveyi growth inhibition, confirmation, counter-screen for AI-2 quorum sensing project, JMH597 strain, OD600 absorbance. shares compounds with AI-2 QS mod. 9 h; lacks LuxN and CqsS sensors. growth inhibition, % at 7.5 µM. 750 compounds, 1% hits;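 active = every replicate shows growth inhibition above 50%; inconclusive = at least half, but not all, replicates pass that cutoff; inactive = fewer than half of replicates pass it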
BB721 const-QS lum: luminescence inhibition in constitutive-on V. harveyi, confirmation, counter-screen for LuxS inhibitor project, strain BB721, luminescence readout. shares compounds with AI-2 QS mod. Vibrio harveyi BB721 luminescence, 9 h. inhibition, % at 7.5 µM. 750 compounds, 95% hits. AID 2727, 2010;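 active = inhibition above about 80% in every replicate, not just on average, limit read from the data; inconclusive = at least half of replicates past the limit, but not all; inactive = fewer than half of replicates past the limit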
BB721 growth: growth inhibition of V. harveyi BB721, confirmation, cytotoxicity control for AI-2 quorum sensing inhibitors, strain BB721, absorbance OD600. Vibrio harveyi BB721 growth, 9 h. 750 compounds, 3% hits. growth inhibition, % at 7.5 µM. shares compounds with AI-2 QS mod. AID 2728, 2010;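 active = every replicate shows growth inhibition above 50%; inconclusive = at least half but not all replicates above 50% inhibition; inactive = under half of replicates above 50% inhibition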
AI-2 QS JMH597: Vibrio harveyi AI-2 signaling luminescence modulation – JMH597 strain, confirmation | AID 2736, 2010 | inhibition, % at 7.5 µM | shares compounds with AI-2 QS mod | Vibrio harveyi JMH597 AI-2 quorum sensing luminescence, 9 h; luxN and CqsS knockout, AI-2 only | 750 compounds, 97% hits;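 active = every replicate shows more than 75% inhibition of signal versus neutral control wells; inconclusive = half to three quarters of replicates exceed 75% inhibition; inactive = fewer than half of replicates exceed 75% inhibition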
* marks the source's active call; other numbers are inactive results; ? = inconclusive; nt = no result shown. A selection: hits, their analogues and other compounds. The true share with any hit is near 2.5%.

SMILES	SUMO Mot1 rescue	AI-2 QS mod	ATG4B inh	Efflux pump mplx	V-ATPase pH	JMH597 growth rt	BB721 const-QS lum	BB721 growth	AI-2 QS JMH597
O=C(/C=C/c1ccccc1)NC(=S)NNC(=O)c1cnccn1	-1	-8	-3	0	-1	nt	nt	nt	nt
COc1ccccc1CNC(=O)c1ccc(S(=O)(=O)N(C)C)cc1	16	-80*	3	0	-4	-5	84*	0	90*
CC(C)Oc1ccc(NC(=O)C2CCCNC2=O)cc1 (stereo not given)	0	?	2	0	-2	-7	89*	-3	93*
COc1ccc(CN2CCn3nc(C(=O)NC4CC4)cc3C2=O)cc1	6	1	-4	0	-2	nt	nt	nt	nt
CC(C)c1ccc(NC(=O)CNS(=O)(=O)c2ccc(F)cc2)cc1	-2	-77*	-3	0	0	10	89*	6	93*
COC/C=C/C1=CC2=CC(=O)C(C)(OC(=O)c3cnc4ccccc4n3)C(=O)C2=CN1c1ccccc1 (stereo not given)	14	28	3	0	nt	nt	nt	nt	nt
Cc1cc(C)c(OCC(=O)Nc2nnc(C3CC3)s2)c(C)c1	nt	nt	6	nt	7	nt	nt	nt	nt
O=C1CCCC(=O)N1c1ccc(Oc2ccc(Cl)cc2)cc1	13	-84*	13	0	0	-18	89*	-38	92*
COc1ccc(-c2noc3c2-c2nc(-c4c(F)cccc4F)sc2CC3)cc1	50	2	2	0	1	nt	nt	nt	nt
CC(C)(C)c1ccc(OCC(=O)Nc2ccncc2)c(Br)c1	19	19	0	0	1	nt	nt	nt	nt
Cc1ccc(O)c(-c2cc(-c3ccccc3F)[nH]n2)c1	77	2	18	0	4	nt	nt	nt	nt
Cc1cc(C)cc(OCc2nc(-c3cccnc3)no2)c1	-13	-95*	2	0	-2	9	99*	-2	99*
OCCC1CN(Cc2ccccc2-c2ccco2)CCN1C1CCCC1 (stereo not given)	-4	10	-9	0	4	nt	nt	nt	nt
CC(=O)c1cccc(NC(=O)COC(=O)c2ccccc2C)c1	62	-90*	7	0	6	4	98*	-8	99*
O=C(O)c1ccccc1P(=O)(c1ccccc1)c1ccccc1	233	17	-5	0	2	nt	nt	nt	nt
N#Cc1c(C(F)(F)F)cc(-c2cccc(Cl)c2)[nH]c1=O	-19	80	13	0	8	nt	nt	nt	nt
CCc1ccc(S(=O)(=O)Nc2ccc(Br)cn2)cc1	-1	?	3	0	-2	22	-10	1	95*
O=C(CCN1C(=O)CSC1=O)Nc1ccc(Br)cc1	-7	-80*	-3	0	0	13	13	9	9
COc1ccc(NC(=O)CN(c2ccc(OC)c(Cl)c2)S(=O)(=O)c2ccccc2)cc1	8	?	-5	0	-4	17	-6	18	-3
Cc1ccc(OCc2nc(-c3cccnc3)no2)cc1C	-8	-94*	-3	0	3	2	98*	3	99*
C(=C\c1ccccc1)/CSc1nnc(-c2cccnc2)o1	-21	-89*	-3	0	-4	19	95*	-1	98*
Cc1cccc(OCc2nnc(SCC(=O)N3CC(=O)Nc4ccccc43)o2)c1	15	-93*	-8	0	4	1	96*	0	98*
CC(C)(C)c1ccc(OCC(=O)NN2Cc3ccccc3C2=N)cc1	-12	-89*	7	0	5	12	?	-8	88*
CCSc1cc(N2CCCC2)nc(-c2ccccc2)n1	-5	15	-6	0	-1	nt	nt	nt	nt
C=CCc1cccc([C@@H]2[C@@H](C)CC[C@H]3C(=O)N4[C@@H](c5cc(OC)c(OC)c(OC)c5)c5[nH]c6ccccc6c5C[C@H]4C(=O)N23)c1	-5	11	nt	nt	nt	nt	nt	nt	nt
SMILES	SUMO Mot1 rescue	AI-2 QS mod	ATG4B inh	Efflux pump mplx	V-ATPase pH	JMH597 growth rt	BB721 const-QS lum	BB721 growth	AI-2 QS JMH597
CSc1cc(-c2ccc(Cl)cc2)c(C(=O)N2CCCC2)s1	-12	13	-7	0	-6	nt	nt	nt	nt
FC(F)(F)c1cc(-c2ccccc2)nc(-n2cc(Cl)cn2)n1	16	12	-6	0	-1	nt	nt	nt	nt
Clc1nc(-c2ccccc2)ncc1Oc1ccccc1	-1	-85*	-1	0	0	18	97*	22	98*
Cc1cccc(OCC(=O)Nc2cc(C)ccc2O)c1	15	-85*	10	0	-1	34	96*	29	97*
COC(=O)C1CSc2[nH]c(=O)sc2C1c1ccc(OC)c(OC)c1 (stereo not given)	-8	20	5	0	-2	nt	nt	nt	nt
CC(C)(CNC(=O)CNC(=O)c1ccc(Cl)cc1Cl)N1CCOCC1	nt	nt	-1	nt	-2	nt	nt	nt	nt
CC(=O)Nc1ccc(C(=O)OCc2ccc(Br)cc2)cc1	23	-89*	-5	1	0	10	96*	?	95*
CCOc1ccc(NC(=O)CN2C(=O)NC(C)(c3ccc(OC(F)F)cc3)C2=O)cc1 (stereo not given)	-10	-93*	5	0	6	41	94*	57*	96*
COc1ccc(CNC(=O)/C=C/c2ccccc2[N+](=O)[O-])cc1	-2	-80*	-11	0	5	14	95*	3	96*
O=C(Nc1ccc(Nc2ccccc2)cc1)c1cccc(F)c1	300	-77*	-2	0	-2	13	86*	1	90*
CC(=O)N(C(C)=O)c1ccc2c(c1)OCCO2	nt	nt	nt	nt	3	nt	nt	nt	nt
COC(=O)c1ccc(Oc2ccc(C(C)(C)C)cc2)c([N+](=O)[O-])c1	-19	?	4	0	2	32	84*	?	91*
O=C(c1ccc(Cl)s1)N1CCCC(N2CCN(c3ccc(F)cc3)CC2)C1 (stereo not given)	140	5	0	0	2	nt	nt	nt	nt
CC(NC(=O)c1ccccc1F)c1nnc(SCC(=O)NC2=NCCS2)n1C (stereo not given)	360	10	-7	0	4	nt	nt	nt	nt
